# Screens: PubChem BioAssay, Sanford-Burnham Center for Chemical Genomics
# ER stress surv – protection against thapsigargin ER stress killing – CSM14.1 cells, ATP luminescence, primary screen; CSM14.1 thapsigargin ER stress survival; relative survival (cellular ATP), % at 15 µg/mL (by protocol); 48,000 tested, 0.33% active;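 active = survival measured by cellular ATP above 50% at 15 µg/ml in the first screen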;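 note: cell death triggered by about 15 µM thapsigargin; ATP read 24 h after thapsigargin was added; plate controls were thapsigargin with DMSO for no effect and DMSO without thapsigargin for full effect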
# Numbers without * were called inactive. The sample as a whole holds a higher share of hits than the screen did.
SMILES,ER stress surv
Cc1cccc(CN2CCN(C(=O)c3ccc([N+](=O)[O-])cc3)CC2)c1,4
CCC(C)NC(=O)c1ccc(CN(c2ccc(C)c(C)c2)S(C)(=O)=O)cc1 (stereo unspecified),0
C=CCOC(=O)C1=C(C)N(CC)C(=O)NC1c1ccc([N+](=O)[O-])cc1 (stereo unspecified),7
O=C1CC(c2ccc3c(c2)OCO3)CC2=C1C(c1cc3c(cc1Br)OCO3)Nc1ccccc1N2 (stereo unspecified),6
COc1ccc(C2CC(=O)C3=C(C2)Nc2ccccc2NC3c2cccc(O)c2)cc1 (stereo unspecified),-4
CCCCOc1ccc(C2Nc3ccccc3NC3=C2C(=O)CC(C)(C)C3)cc1 (stereo unspecified),-3
COc1ccc(C2C(C(=O)c3ccccc3)C(=O)CC(C)(O)C2C(=O)c2ccccc2)cc1 (stereo unspecified),58*
CC(C)OP(=O)(OC(C)C)C(Nc1cccc([N+](=O)[O-])c1)c1cccc([N+](=O)[O-])c1 (stereo unspecified),6
COc1cc(C(=O)N2CCN(Cc3cccc(Oc4ccccc4)c3)CC2)cc(OC)c1OC,45
O=C(O)CN1C(=O)/C(=N/N2C(=O)CSC2=S)c2ccccc21,1
CCOc1ccccc1NC(=O)c1c(NC(=O)c2ccccc2F)sc2c1CCCCC2,12
COc1ccc(-c2nc(-c3cc(OC)c(OC)cc3OC)[nH]c2-c2ccc(OC)cc2)cc1,116*
O=C(c1cccc(F)c1)N1CCN(Cc2cccc(Oc3ccccc3)c2)CC1,60*
COc1cccc(CN2CCN(C(=O)c3ccc(-c4ccccc4)cc3)CC2)c1,93*
COc1ccc(C2Nc3ccccc3NC3=C2C(=O)CC(c2ccc(Cl)cc2)C3)cc1 (stereo unspecified),8
COc1cc(C(=O)N2CCN(Cc3ccccc3C(F)(F)F)CC2)cc(OC)c1OC,8
CCOc1ccccc1CN(CCc1ccc2c(c1)OCO2)Cc1ccncc1,103*
COc1ccccc1C1Nc2ccc(C(=O)c3ccccc3)cc2NC2=C1C(=O)CCC2 (stereo unspecified),10
COc1ccc(N(Cc2ccc(C(=O)NC3CCCCC3)cc2)S(=O)(=O)c2ccccc2)cc1,9
CC(=O)Oc1ccc(/C=C(\NC(=O)c2ccccc2)C(=O)NCC(=O)OCc2ccccc2)cc1,-4
CC(C)CC(=O)N1CCN(Cc2ccc3ccccc3c2)CC1,-3
O=[N+]([O-])c1ccccc1/C=N/Nc1nc(-c2ccccc2)cs1,10
COc1ccc(C2CC(=O)C3=C(C2)Nc2ccccc2NC3c2ccccc2OC)cc1 (stereo unspecified),3
O=[N+]([O-])c1cccc(/C=N\N2CCN(C(c3ccccc3)c3ccccc3)CC2)c1,52*
CCOc1ccccc1NC(=O)c1c(NC(=O)c2cccc(F)c2)sc2c1CCCCC2,53*
SMILES,ER stress surv
COc1ccccc1CNCc1cccc([N+](=O)[O-])c1,-3
CCCC(=O)NNC(=O)c1ccccc1C,65*
CCOc1ccc(Nc2nc(-c3ccccn3)cs2)cc1,1
O=C(Nc1ccc(Cl)c2c1C(=O)c1ccccc1C2=O)c1ccc([N+](=O)[O-])cc1Cl,7
CCC1CCc2c(sc(NC(=O)c3c(-c4c(Cl)cccc4Cl)noc3C)c2C(N)=O)C1 (stereo unspecified),7
O=C1CC(c2ccccc2)CC2=C1C(c1ccc(-c3ccccc3)cc1)Nc1ccccc1N2 (stereo unspecified),8
COc1cccc(-c2nc3cc(NC(=O)c4cc5ccccc5o4)ccc3o2)c1,20
COc1ccc(C2CC(C(F)(F)F)n3ncc(C(=O)N(C)Cc4ccccc4)c3N2)cc1OC (stereo unspecified),82*
COc1cccc(NC(=O)CN(CCc2ccccc2)S(=O)(=O)c2ccccc2)c1,9
COc1ccc(C(=O)Nc2ccc(OC(F)(F)F)cc2)cc1,-1
O=C1CC(c2ccccc2)CC2=C1C(c1ccc(Br)cc1)Nc1ccccc1N2 (stereo unspecified),12
Cc1cc(=O)n(-c2nc(-c3ccccc3)cc(-c3ccc(Br)cc3)n2)[nH]1,1
O=C1C=C(NCCc2c[nH]c3ccccc23)CC(c2ccccc2)C1 (stereo unspecified),54*
COc1ccc(C(=O)NN2C(=O)C3C4C=CC(C5CC45)C3C2=O)cc1 (stereo unspecified),6
O=C1CS/C(=N/N=C/c2ccc(-c3ccc([N+](=O)[O-])cc3)o2)N1,24
N#Cc1ccccc1NC(=O)c1ccc(-c2ccccc2)cc1,2
CCN(CC)c1ccc(Nc2nc(-c3c(C)nc4sccn34)cs2)cc1,24
COc1ccc(C2Nc3ccccc3C(=O)N2c2ccccc2)cc1COc1ccc(NC(C)=O)cc1 (stereo unspecified),87*
COc1ccc(CN2CCN(C(=O)c3cccs3)CC2)cc1OC,-9
COc1ccc(CN2CCN(C(=O)c3ccccc3)CC2)c(OC)c1OC,1
CC(=O)OC1(C#CCl)CCCCC1,-12
COc1ccc(C(=O)NCCOc2ccccc2OC)cc1OC,-3
CCC(=O)NC(c1ccc(N(C)C)cc1)c1ccc2cccnc2c1O (stereo unspecified),59*
Nc1nonc1-c1nc2ccccc2n1CC(=O)N/N=C\c1ccccc1OCC(=O)O,1
CS(=O)(=O)N(CC(=O)Nc1ccc(Cl)cc1)c1cccc(C(F)(F)F)c1,0
SMILES,ER stress surv
CC1(c2ccccc2)CC(C)(C)N(C(N)=O)c2ccccc21 (stereo unspecified),2
O=C1CC(c2ccc(Cl)c([N+](=O)[O-])c2)c2cc(Br)c3ccccc3c2N1 (stereo unspecified),-5
CC1CC(Nc2ccccc2)c2ccccc2N1C(=O)c1ccccc1 (stereo unspecified),0
O=C(NCc1ccncc1)C(=O)Nc1nccs1,8
O=C(c1ccncc1)N1CCN(Cc2cccc(Oc3ccccc3)c2)CC1,-2
COc1ccc(C2CC(=O)C3=C(C2)Nc2ccccc2NC3c2ccc3c(c2)OCO3)cc1 (stereo unspecified),5
c1ccc(Oc2cccc(CSc3nnnn3-c3ccccc3)c2)cc1,9
CCN(CC)c1ccc(Nc2nc(-c3sc(N)nc3C)cs2)cc1,72*
COc1ccc(CCN=CC2=C(O)CC(C)(C)CC2=O)cc1OC,9
Cc1ccc2cccc(SCC(=O)c3ccc(Br)cc3)c2n1,4
COc1ccc(-c2nc3c(n2O)CCc2nonc2-3)cc1OC,7
O=C1CC(c2ccccc2)CC2=C1C(c1cccnc1)Nc1ccc(C(=O)c3ccccc3)cc1N2 (stereo unspecified),102*
Cc1cc(NC(=O)c2ccc(-c3ccc(Br)cc3)o2)ccc1NC(=O)c1ccco1,-8
COc1ccc(C(=O)NCCOc2ccccc2F)cc1OC,10
COc1ccc(C(=O)N2CCN(Cc3cccc(C)c3)CC2)cc1,9
COc1ccc(CCNC(=O)/C=C/c2ccc3c(c2)OCO3)cc1OC,12
CCOc1ccc(C2Nc3ccccc3NC3=C2C(=O)CC(c2ccc(OC)cc2)C3)cc1 (stereo unspecified),1
Fc1cccc(Cl)c1COc1ccc(/C=N/n2cnnc2)cc1,3
O=c1nc(/C=C/c2ccc(-c3ccc([N+](=O)[O-])cc3Cl)o2)cc(C(F)(F)F)[nH]1,-4
